Wnt bcat act: activates Wnt/beta-catenin signaling in a reporter cell assay; 1.2% of 300,000 active; activator, plate reader; activation, % at 9.35 µM; in the data active = activation above about 30%, passing the limit was not always enough; inconclusive = no clear call, values can overlap the other calls
MITF TRPM1 HTS: increases MITF-driven TRPM1 promoter luciferase signal; AID 588334; SK-MEL-5 TRPM1-promoter luciferase, 24 h; % of positive control, neutral wells = 0; activation, % at 12.5 µM; 0.75% of 300,000 active;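 active = mean activation of at least 80% with every replicate also reaching 80%; inconclusive = mean reaches 80% but some replicate falls short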
esBAF inh: SWI/SNF esBAF complex inhibition. mouse ES cells, Bmi1-luciferase knock-in reporter, 24 h; 100% = twice the neutral-well signal. reporter increase, % at 12.5 µM. 2% of 350,000 active. AID 602393; in the data active = activation above about 40%; inconclusive = no clear call, values can overlap the other calls;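 also: a rise in the Bmi1 reporter signal indicates esBAF inhibition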
Statin myotox sup: suppressors of simvastatin-induced myotoxicity in C2C12 myotubes; ATP luminescence, 48 h; scaled: DMSO 0, geranylgeraniol control 100; rescue of ATP level, % at 7.49 µM; 0.78% of 330,000 active; AID 602340;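 active = mean ATP rescue above about 67%, or every replicate alone reaching that limit, limit read from the data, passing the limit was not always enough; inconclusive = no clear call, values can overlap the other calls; inactive = mean under the limit and some replicate under it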;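 also: myotubes were challenged with 10 µM simvastatin during compound exposure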
GAA850 FXN act: increases GAA850 frataxin promoter reporter activity | HEK293 lucGAA850 FXN promoter luciferase reporter, 24 h; percent of 10 µM SAHA response | 0.56% of 360,000 active | activation, % at 6 µM;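 active = activation above the average of all compounds screened plus 3 SD, cutoff fixed separately per campaign, cut at about 7.5% in these data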
A number is an active result. An excerpt weighted towards active compounds, which were near 3.3% of everything screened.

`O=C(Cc1sc(Nc2ccccc2)nc1-c1ccccc1)NCc1ccccc1` gave Wnt bcat act inactive, MITF TRPM1 HTS inactive, esBAF inh 75, Statin myotox sup inactive and GAA850 FXN act inactive.
Cc1noc(C)c1NC(=O)N(C)C[C@H]1Oc2c(NC(=O)c3ccc(-c4nccs4)cc3)cccc2C(=O)N([C@@H](C)CO)C[C@H]1C was read as esBAF inh inactive and Statin myotox sup inactive.
`CC(NS(C)(=O)=O)C(c1cccs1)N1CCN(C)CC1` (configuration not stated) gave Wnt bcat act inactive, MITF TRPM1 HTS inactive, esBAF inh inactive, Statin myotox sup inactive and GAA850 FXN act inactive.
Screening COc1ccc(NC(=O)c2ccc(OCC3CCCO3)cc2)cc1OC (configuration not stated) returned Wnt bcat act inactive, MITF TRPM1 HTS inactive, esBAF inh 51, Statin myotox sup inactive and GAA850 FXN act inactive.
For C[C@H](CO)N1C[C@H](C)[C@H](CN(C)C(=O)c2ccncc2)Oc2ncc(C3=CCCC3)cc2C1=O the results were esBAF inh inactive and Statin myotox sup inactive.
CC(=O)Oc1ccc(C(=O)Nc2ccc(C3(C#N)CCCC3)cc2)cc1 was read as Wnt bcat act inactive, esBAF inh 51, Statin myotox sup inactive and GAA850 FXN act inactive.
For Cc1ccc(C)c(C(=O)CN2C(=O)NC3(CCCCCCC3)C2=O)c1 the results were Wnt bcat act inactive, MITF TRPM1 HTS inactive and GAA850 FXN act inactive.
Screening O=Cc1ccccc1OCc1ccc2c(c1)OCO2 returned Wnt bcat act inactive, esBAF inh 70, Statin myotox sup inactive and GAA850 FXN act inactive.
Cc1ccc(NC(=O)COC(=O)C2=COCCO2)cc1 was read as MITF TRPM1 HTS inactive, esBAF inh inactive, Statin myotox sup inactive and GAA850 FXN act inactive.
For COc1ccc(NC(=O)N(C)C[C@H]2Oc3ncc(C#CC(C)C)cc3C(=O)N([C@@H](C)CO)C[C@H]2C)cc1 the results were esBAF inh inactive and Statin myotox sup inactive.
`Fc1ccc(COc2ccc(-c3nnco3)cc2)c(Cl)c1` gave Wnt bcat act inactive, MITF TRPM1 HTS inactive, esBAF inh inactive, Statin myotox sup inactive and GAA850 FXN act inactive.
O=C(NCCc1cccc(Cl)c1)c1ccc2c(c1)OCO2 was read as Wnt bcat act 45, MITF TRPM1 HTS inactive and GAA850 FXN act inactive.
CCCCn1c(SCc2cccnc2)nc2c1c(=O)n(C)c(=O)n2C was read as MITF TRPM1 HTS inactive, esBAF inh inactive, Statin myotox sup inactive and GAA850 FXN act inactive.
`CCCn1c(NC(=O)c2ccco2)nc2ccccc21` gave MITF TRPM1 HTS inactive, esBAF inh inactive, Statin myotox sup 102 and GAA850 FXN act inactive.
O=C(Nc1ccc(Oc2cccnc2)cc1)c1ccccc1F was read as Wnt bcat act inactive, MITF TRPM1 HTS inactive, esBAF inh 60.3, Statin myotox sup inactive and GAA850 FXN act inactive.
Screening COc1ccc(OCC(=O)N/N=C2\CCc3ccccc32)cc1 returned MITF TRPM1 HTS inactive, esBAF inh inactive, Statin myotox sup inactive and GAA850 FXN act inactive.
For O=S(=O)(N[C@H]1CC[C@@H](CCn2cc(-c3cccc(F)c3)nn2)O[C@@H]1CO)c1ccc(Cl)cc1 the results were esBAF inh inactive and Statin myotox sup inactive.
Screening O=C(NC1CCSc2ccccc21)c1cccc(OC(F)F)c1 (configuration not stated) returned Wnt bcat act inactive, MITF TRPM1 HTS inactive, esBAF inh inactive, Statin myotox sup 67 and GAA850 FXN act inactive.
O=C(C[C@@H]1C[C@H]2c3cc(NC(=O)c4ccc5c(c4)OCO5)ccc3O[C@H]2[C@@H](CO)O1)NCc1cccc(F)c1 was read as esBAF inh inactive and Statin myotox sup inactive.
Screening CS(=O)(=O)n1c2ccccc2c(=O)n1-c1ccccc1CCl returned Wnt bcat act inactive, esBAF inh 56 and Statin myotox sup inactive.
`C[C@@H]1CN([C@@H](C)CO)C(=O)c2cc(C#CC3CCCCC3)cnc2O[C@@H]1CN(C)C(=O)Cc1ccccn1` gave esBAF inh inactive and Statin myotox sup inactive.
O=C(C[C@@H]1CC[C@H](NC(=O)Nc2cc(F)ccc2F)[C@@H](CO)O1)Nc1ccccc1 was read as esBAF inh inactive and Statin myotox sup inactive.
`CC(C)c1ccc(C(=O)N/N=C/c2cccc(Cl)c2Cl)cc1` gave Wnt bcat act inactive, MITF TRPM1 HTS inactive, esBAF inh inactive, Statin myotox sup 113 and GAA850 FXN act inactive.
`CN=C1c2ccccc2CN1c1cccc(C(=O)OC)c1` gave MITF TRPM1 HTS inactive, esBAF inh inactive, Statin myotox sup 100 and GAA850 FXN act inactive.
For Nc1ccc2cc3ccccc3cc2c1 the results were Wnt bcat act inactive, MITF TRPM1 HTS inconclusive, esBAF inh 49, Statin myotox sup inactive and GAA850 FXN act inactive.
Screening Cc1ccc(-c2nc3cc(N)ccc3o2)c(C)c1 returned MITF TRPM1 HTS inactive, esBAF inh inactive, Statin myotox sup inactive and GAA850 FXN act inactive.
`C[C@H](CO)N1C[C@H](C)[C@H](CN(C)Cc2ccc(C(=O)Nc3ccccc3N)cc2)Oc2ccc(NC(=O)Nc3ccccc3)cc2C1=O` gave esBAF inh inactive and Statin myotox sup inactive.
Screening Cc1ccnc(NCc2cc(C)ccc2O)c1 returned Wnt bcat act inactive, esBAF inh 56, Statin myotox sup inactive and GAA850 FXN act inactive.
`O=c1[nH]nc(Cc2ccc(Cl)cc2)c2ccccc12` gave Wnt bcat act inactive, MITF TRPM1 HTS inactive, esBAF inh inactive, Statin myotox sup inactive and GAA850 FXN act inactive.
For CCOc1ccc(OCCN2C(=O)c3ccccc3C2=O)cc1 the results were Wnt bcat act inactive, MITF TRPM1 HTS inactive, esBAF inh 63, Statin myotox sup inactive and GAA850 FXN act inactive.
Screening Cc1ccc2c(c1)COc1c3ccc(C(=O)NCC4CC4)cc3nn1-2 returned Wnt bcat act inactive, MITF TRPM1 HTS inactive, esBAF inh 94, Statin myotox sup inactive and GAA850 FXN act inactive.
Screening COc1cccc(/C(C)=N/NC(=O)c2ccc(N(C)C)cc2)c1 returned MITF TRPM1 HTS inactive, esBAF inh 53.0, Statin myotox sup inactive and GAA850 FXN act inactive.
For CC(=O)c1cc(C#N)c(Oc2ccccc2)nc1C the results were MITF TRPM1 HTS inactive, esBAF inh inactive, Statin myotox sup 104.8 and GAA850 FXN act inactive.
O=C(CSc1nc2ccccc2[nH]1)N1CCCCC1 was read as MITF TRPM1 HTS 106, esBAF inh inactive, Statin myotox sup inactive and GAA850 FXN act inactive.
Screening CCOC(=O)N(C)c1ccc(C(O)(C(F)(F)F)C(F)(F)F)cc1 returned MITF TRPM1 HTS inactive, esBAF inh inactive, Statin myotox sup 71 and GAA850 FXN act inactive.
